Rows were chosen to be rich in hits. Some 2.1% of all compounds tested hit in one or more screens of this group.
CCHF vOTU inh: blocks the CCHF virus ovarian tumor domain protease; CCHFV vOTU protease, Pep-AMC fluorescence; inhibition, % at 11.5 µM; hit rate 0.55% among 370,000; in the data active = inhibition above about 30%; note: 0% = vehicle wells with enzyme and 100% = no enzyme wells
RN4220 kill: kills Staphylococcus aureus RN4220; S. aureus RN4220 growth, OD600, 16 h; inhibition, % (no concentration beside the values); hit rate 0.33% among 330,000; in the data active = inhibition above about 85%;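 note: plate controls were untreated cells for no effect and reference antibiotic for full effect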
Sa ugtP lethal: kills S. aureus RN4220 lacking UgtP; growth inhibition, % (test concentration not listed); S. aureus RN4220 ugtP deletion, OD600 growth, 16 h; hit rate 0.54% among 330,000; in the data active = growth inhibition above about 68%;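 note: plate controls were untreated wells for no effect and antibiotic for full effect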
PfHsp40 rescue: compounds rescuing yeast from Plasmodium falciparum HSP40 toxicity. hit rate 0.68% among 340,000. growth rescue, % at 12.5 µM. AID 504582. S. cerevisiae expressing PfHsp40, growth rescue, ATP luminescence; in the data active = growth rescue above about 28%, passing the limit was not always enough;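 note: yeast W303a lacking pdr1 and pdr3 grown in galactose medium; growth measured after three days at 30 °C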
PrP UTR inh: suppresses PrP 5' UTR mRNA reporter expression | cell-based PrP 5' UTR mRNA reporter, plate reader | inhibition, % (concentration not given with the values) | hit rate 0.35% among 340,000; in the data active = inhibition above about 52%; note: 0 = median of the neutral control wells
PrPC TRFRET: reduces human prion protein on the cell surface; P04156; cell surface PrPC, TR-FRET read-out; inhibition, % at 13.8 µM; hit rate 0.43% among 370,000; in the data active = inhibition above about 24%; note: 0% = median of the test wells and 100% = reference compound wells
Numbers without * were called inactive; x = no result given.

SMILES	CCHF vOTU inh	RN4220 kill	Sa ugtP lethal	PfHsp40 rescue	PrP UTR inh	PrPC TRFRET
O=C(C1=CC(c2ccc3c(c2)OCO3)CC(OCc2ccc(CO)cc2)O1)N1CCN(Cc2ccc3c(c2)OCO3)CC1 (stereo unspecified)	x	13	-13	x	x	x
Brc1ccc(CN2CCC3C=CCc4cccc(c43)C2)cc1 (stereo unspecified)	x	-5	55	x	x	x
Cc1ccc(S(=O)(=O)/N=C2/C=C(C3C(=O)CC(C)(C)CC3=O)C(=O)c3ccccc32)cc1	108*	x	x	2	-57	-4
O=C(NC1=NCCS1)c1csc2ccccc12	-8	6	-5	50*	-136	5
O=C(NN=Cc1cc([N+](=O)[O-])ccc1O)C1CCCCC1	x	95*	86*	x	x	x
O=C(N/N=C/c1c(O)n(CCc2ccc(F)cc2)c(=O)[nH]c1=O)c1ccccc1	3	2	-9	x	x	9
CC(C)CCN1C(=O)c2ccc(C(=O)Nc3cc(C(=O)O)cc(C(=O)O)c3)cc2C1=O	11	6	10	2	-25	-2
COc1cccc(CN2CCN(C(=O)CC(C)C)CC2)c1	-9	8	3	36*	-22	6
O=[N+]([O-])c1ccc2c(c1)Cc1cc(O)ccc1-2	3	-7	26	51*	-30	-33
Cc1cc([N+](=O)[O-])nn1CCCC(=O)Nc1cc(Oc2ccccc2)cc([N+](=O)[O-])c1	8	2	-16	3	6	7
Fc1ccc(NC(=S)Nc2ccc(F)c(Cl)c2)cc1Cl	x	108*	97*	-2	-16	x
CC(=O)C1=C(C)N(CC2CC2)C(=O)NC1c1ccc(Br)cc1 (stereo unspecified)	x	2	-2	x	x	x
O=C(NC1CC1)c1cccc(Oc2ccccc2)c1	3	5	11	77*	-36	5
Cc1ccc(N(C(=O)CCC(=O)Nc2cc(C)on2)C(C(=O)NC2CCCC2)c2cccs2)cc1 (stereo unspecified)	7	3	7	1	-12	10
CCN(CC)c1ccc(C2C(C(=O)OC)=C(C)NC(C)=C2C(=O)OC)cc1	30*	4	1	1	-33	6
COC(=O)c1sc(-c2ccc(Cl)cc2)cc1NC(=O)CSCC(=O)O	-17	18	-9	1	-13	-4
COC(=O)c1c(NC(=S)NNS(=O)(=O)c2ccc(OC)cc2OC)sc2c1CCCCCC2	-9	-8	92*	0	-3	-1
CCOC(=O)c1c(-c2ccc(OC)cc2)csc1N=CN(C)C	x	6	7	x	x	x
Clc1ccc(C[n+]2c(-c3ccccc3)cc(-c3ccccc3)cc2-c2ccccc2)cc1	4	100*	100*	0	-19	2
S=C(Nc1ccc(Cl)c(Cl)c1)NC1CCCCC1	x	74	75	190*	-33	x
Oc1cccc(-c2nc3c4c(ncn3n2)-c2ccccc2CC42CCCC2)c1	23	31	89*	0	-18	-4
Cc1ccc(NC(=O)c2cc(N3C(=O)C=CC3=O)ccc2Cl)cc1C	15	12	12	294*	-10	0
COc1ccc(CCC(=O)NC(C)C)cc1	2	3	-5	39*	-24	4
Cn1nnnc1SCC1=C(C(=O)O)N2C(=O)C(NC(=O)C3CC3c3ccccc3)C2SC1 (stereo unspecified)	10	100*	100*	-1	-12	-3
Cn1cccc1C=NNC(=O)CSc1nc2ccccc2n1C	x	2	3	x	x	x
SMILES	CCHF vOTU inh	RN4220 kill	Sa ugtP lethal	PfHsp40 rescue	PrP UTR inh	PrPC TRFRET
CCn1c(COc2cccc3ccccc23)nnc1SCC(=O)OC1CCCCC1	-14	99*	99*	7	-10	3
O=C(Nc1ccc2nsnc2c1)N1CCCCC1	6	1	3	0	-33	1
c1ccc2c(-c3c[nH]c4ccccc34)c3ccccc3nc2c1	7	3	57	37*	-19	5
C[C@@H]1CCCCO[C@H](CN(C)Cc2ccccc2)[C@@H](C)CN([C@H](C)CO)C(=O)c2cc(NC(=O)c3ccccc3)ccc2O1	2	x	x	x	x	0
COc1ccc(CCn2c(C3CCCCC3)nc3c(c(=O)c4ccccc4n3C)c2=O)cc1OC	-1	2	2	104*	-14	8
CC(C)(C)C(=O)NC(=S)NNC(=O)c1ccc(-c2ccccc2)cc1	x	92*	89	-1	13	x
O=C(NN=Cc1ccncc1)C1CC1C(=O)NN=Cc1ccncc1 (stereo unspecified)	x	0	0	x	x	x
CCN(CC)S(=O)(=O)c1ccc(C(=O)Oc2coc(CSc3nc(C)cc(C)n3)cc2=O)cc1	12	0	10	72*	-12	-3

From PubChem
